The text below walks through data of PubChem BioAssay (NCI).

Common to all, as to assay: NCI-60 one-dose screen, 48 h (100 = growth as untreated, 0 = no growth, -100 = all killed)
One assay relates to RPMI-8226 leukemia. Particulars: 10 µM unless noted.
The test system of another assay is OVCAR-8 ovarian. Particulars: 10 µM unless noted.
For another assay, the system named is OVCAR-5 ovarian. The note with it: 10 µM unless noted.
The test system of another assay is OVCAR-4 ovarian. The note with it: 10 µM.
Another assay deals with SK-OV-3 ovarian. The note with it: 10 µM unless noted.
For the next assay, the system named is OVCAR-3 ovarian. Particulars: 10 µM unless noted.
The subject of a further assay is HS 578T breast. Particulars: 10 µM unless noted.
For a further assay, the system named is NCI/ADR-RES ovarian. Particulars: 10 µM unless noted.
The next assay concerns T-47D breast. The note with it: 10 µM unless noted.
A further assay deals with BT-549 breast. The note with it: 10 µM unless noted.
The subject of a further assay is MDA-MB-435 melanoma. The note with it: 10 µM unless noted.
The next assay relates to SW-620 colon. The note with it: 10 µM unless noted.
For another assay, the system named is MCF7 breast. The note with it: 10 µM unless noted.
In another assay the test system is HCT-116 colon. Particulars: 10 µM unless noted.
A further assay concerns HCC-2998 colon. The note with it: 10 µM unless noted.
Another assay deals with KM12 colon. The note with it: 10 µM unless noted.
The subject of the next assay is IGROV1 ovarian. Particulars: 10 µM unless noted.

About 83,000 compounds went through this panel and 20% of them were active in at least one assay; those are over-represented in the sample as a whole.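 96-well plates, one dose, 48 hours. Percent growth reported; active if below 10.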 A number with no mark means an inactive call. Active and inactive are the calls of the source.

On to `Nc1nnc(CSc2nnc3n(Cc4ccccc4)c(=O)c4c5c(sc4n23)CCCC5)s1`, for which the growth was 65.4% in the assay with RPMI-8226 leukemia; 98.7% in the assay with OVCAR-8 ovarian; 103% with OVCAR-5 ovarian; 98.8% in the assay with OVCAR-4 ovarian; 42.7% with SK-OV-3 ovarian; 92.3% with OVCAR-3 ovarian. Further, the growth in the assay on HS 578T breast is 106%; in the assay on NCI/ADR-RES ovarian, 94.4%; in the assay with T-47D breast, 74%; in the assay on BT-549 breast, 117%; with MDA-MB-435 melanoma it was 106%; with SW-620 colon, 110%. The growth was -30.9% (active) with MCF7 breast, 89.5% with HCT-116 colon, 105% in the assay with HCC-2998 colon and 121% in the assay on KM12 colon.

Regarding `Oc1cc(Nc2ccnc3cc(Cl)ccc23)c2ncccc2c1`, the growth in the assay on RPMI-8226 leukemia is 53.5%; with OVCAR-8 ovarian, 70.3%; with OVCAR-5 ovarian it was 104%; in the assay with OVCAR-4 ovarian it was 44.4%; in the assay on SK-OV-3 ovarian, 85.4%; in the assay on IGROV1 ovarian it was 94.3%. Moreover, the growth with OVCAR-3 ovarian was 81%; in the assay on HS 578T breast, 62.1%; in the assay with NCI/ADR-RES ovarian, 51.8%; in the assay with T-47D breast it was 52.1%; in the assay with MDA-MB-435 melanoma, 70%; in the assay with SW-620 colon it was 66.6%. Further, the growth was 61% with MCF7 breast, 69.3% in the assay on HCT-116 colon, 112% in the assay with HCC-2998 colon and 87.6% in the assay on KM12 colon.

`c1ccc(-c2nc(N3CCCNCC3)c3nc(-c4ccccc4)oc3n2)cc1`: the growth with RPMI-8226 leukemia was -15.7% (active); in the assay on OVCAR-8 ovarian, 59.5%; in the assay with OVCAR-5 ovarian, 87.9%; in the assay with OVCAR-4 ovarian it was 76.3%; in the assay with IGROV1 ovarian, -56% (active); in the assay on OVCAR-3 ovarian it was -69.8% (active). The growth was 83.6% in the assay with HS 578T breast; -11.8% (active) in the assay with NCI/ADR-RES ovarian; 46.9% with T-47D breast; 95.3% with BT-549 breast; -85.7% (active) with MDA-MB-435 melanoma; -77.1% (active) with SW-620 colon. Besides, the growth with MCF7 breast was -66.7% (active); with HCT-116 colon, -74.8% (active); in the assay on HCC-2998 colon, -88.7% (active); with KM12 colon, -74.7% (active).

As to `CCCCCn1c(C)cc(/C=C\c2ccc3cc(C)ccc3[n+]2C)c1C`, the growth in the assay on RPMI-8226 leukemia was -43.5% (active); with OVCAR-8 ovarian it was -69.5% (active); in the assay on OVCAR-5 ovarian, 12%; in the assay on OVCAR-4 ovarian, -8.22% (active); in the assay with IGROV1 ovarian, -84% (active); in the assay on OVCAR-3 ovarian, -72.7% (active). Also, the growth was 59.1% in the assay on NCI/ADR-RES ovarian; -49.1% (active) with T-47D breast; -29.9% (active) with BT-549 breast; -90.2% (active) in the assay on MDA-MB-435 melanoma; -35.9% (active) with SW-620 colon; -18.2% (active) in the assay with MCF7 breast. Besides, the values for the growth with HCT-116 colon, in the assay with HCC-2998 colon and in the assay on KM12 colon were -34.4% (active), -70.1% (active) and -72.4% (active), respectively.

As to `COc1ccc2c(c1)C(C)Cc1c(Cl)ncnc1N2C` (stereo not given), the growth in the assay on RPMI-8226 leukemia was -2.61% (active); in the assay on OVCAR-8 ovarian, 7% (active); in the assay on OVCAR-5 ovarian, 41.5%; in the assay with OVCAR-4 ovarian, 7.09% (active); with SK-OV-3 ovarian, 12.2%; in the assay with IGROV1 ovarian it was 23.7%. For the same compound, the growth in the assay on OVCAR-3 ovarian is 2.22% (active); in the assay on HS 578T breast, 16.9%; with T-47D breast, 4.2% (active); in the assay with MDA-MB-435 melanoma, -25.2% (active); in the assay with SW-620 colon it was 3.63% (active); in the assay on MCF7 breast, 1.16% (active). The growth in the assay on HCT-116 colon was 7.03% (active); in the assay with HCC-2998 colon, 22.3%; with KM12 colon it was 4.12% (active).

With `Cc1ccc(NC(=O)N[C@@H](Cc2cc(F)cc(F)c2)C(=O)N[C@@H]2C(=O)N3CCC[C@H]3C(=O)N3CCCC[C@H]3C(=O)N[C@@H](C)C(=O)N3C[C@H](C)C[C@H]3C(=O)O[C@H]2C)cc1`, the growth with RPMI-8226 leukemia is 20.1%; in the assay on OVCAR-8 ovarian it was 18.5%; in the assay on OVCAR-5 ovarian, 34.6%; with OVCAR-4 ovarian it was 11.3%; in the assay with IGROV1 ovarian it was 45.9%; with OVCAR-3 ovarian it was 19.8%. For the same compound, the growth is 35.6% in the assay with HS 578T breast; 34.4% with NCI/ADR-RES ovarian; 19.7% in the assay on T-47D breast; 18.5% in the assay on MDA-MB-435 melanoma; 35.6% with SW-620 colon; 23.1% with MCF7 breast. For the same compound, the growth is 11.2% in the assay with HCT-116 colon, 24.6% in the assay on HCC-2998 colon and 37.8% in the assay on KM12 colon.

For the compound `Cc1cccc(C[C@H](NC(=O)Nc2ccc(Cl)cc2F)C(=O)N[C@@H]2C(=O)N3C[C@H](O)C[C@H]3C(=O)N3CCCC[C@H]3C(=O)N[C@@H](C)C(=O)N3C[C@H](C)C[C@H]3C(=O)O[C@H]2C)c1`, the growth was 6.39% (active) in the assay on RPMI-8226 leukemia; 13.5% with OVCAR-8 ovarian; 7.83% (active) in the assay with OVCAR-4 ovarian; 9.47% (active) in the assay with IGROV1 ovarian; -26.4% (active) with OVCAR-3 ovarian; 10.9% in the assay with HS 578T breast. Besides, the growth in the assay with NCI/ADR-RES ovarian was 89.9%; in the assay on T-47D breast, 5.41% (active); with BT-549 breast, -9.79% (active); in the assay on MDA-MB-435 melanoma, -5.25% (active); in the assay with SW-620 colon it was 20.7%; in the assay on MCF7 breast, 6.39% (active). In addition, the growth in the assay with HCT-116 colon is -31.6% (active); in the assay on HCC-2998 colon, -49% (active).

Regarding `CC1(C)CC[C@]2(C(=O)O)CC[C@]3(C)C(=CC[C@@H]4[C@@]5(C)C/C(=C/c6cccnc6)[C@H](O)C(C)(C)[C@@H]5CC[C@]43C)[C@@H]2C1`, the growth was -12% [100 µM] (active) in the assay with RPMI-8226 leukemia; 13.2% [100 µM] with OVCAR-8 ovarian; -2.1% [100 µM] (active) in the assay with OVCAR-5 ovarian; 1.32% [100 µM] (active) with SK-OV-3 ovarian; 2.18% [100 µM] (active) with IGROV1 ovarian; -14.6% [100 µM] (active) in the assay with OVCAR-3 ovarian. In addition, the growth was 3% [100 µM] (active) in the assay on HS 578T breast; 3.8% [100 µM] (active) in the assay with NCI/ADR-RES ovarian; 15.1% [100 µM] in the assay with T-47D breast; 0.607% [100 µM] (active) with BT-549 breast; 7.02% [100 µM] (active) with MDA-MB-435 melanoma; 13.3% [100 µM] with SW-620 colon. Further, the growth in the assay on MCF7 breast is 3.95% [100 µM] (active); in the assay with HCT-116 colon it was -33.4% [100 µM] (active); in the assay with HCC-2998 colon, -37.5% [100 µM] (active); in the assay with KM12 colon it was -38.1% [100 µM] (active).

On to `CC[C@@H]1NC(=O)[C@@H]2CCCCN2C(=O)[C@@H]2CCCN2C(=O)[C@@H](NC(=O)[C@H](Cc2cc(F)cc(F)c2)NC(=O)Nc2ccc(C3CC3)cc2F)[C@H](C)OC(=O)[C@@H]2C[C@@H](C)CN2C1=O`, for which the growth in the assay with RPMI-8226 leukemia is 12.8%; in the assay on OVCAR-8 ovarian it was 13.2%; in the assay with OVCAR-5 ovarian, -1.92% (active); in the assay with OVCAR-4 ovarian it was 7.84% (active); in the assay on IGROV1 ovarian it was 28.5%; with OVCAR-3 ovarian it was 6.44% (active). Besides, the growth with HS 578T breast was 20.6%; in the assay with T-47D breast it was 7.13% (active); with BT-549 breast, 5.79% (active); in the assay with MDA-MB-435 melanoma, 3.08% (active); in the assay with SW-620 colon it was 27%; in the assay on MCF7 breast it was 13.4%. The growth was 4.17% (active) in the assay on HCT-116 colon, -14.1% (active) in the assay with HCC-2998 colon and 17% with KM12 colon.

Turning to `CC(C)[C@H]1COC(=O)N1[C@@H]1C(=O)N([C@@H](CCC(=O)N2CCN(C3CCCC3)CC2)C(=O)N[C@@H]2CCCc3ccccc32)[C@@H]1/C=C/c1cccc(Cl)c1`, the growth with RPMI-8226 leukemia is 22.2%; in the assay on OVCAR-4 ovarian it was 68.3%; in the assay on SK-OV-3 ovarian, 88.1%; with IGROV1 ovarian it was 48.4%; in the assay on HS 578T breast, 64.3%; with NCI/ADR-RES ovarian, 64.1%. The growth with T-47D breast is 61.4%; in the assay with MDA-MB-435 melanoma, 32.7%; with SW-620 colon, 61.9%; in the assay with MCF7 breast it was 34.7%; with HCT-116 colon, 32.7%; with HCC-2998 colon, 51.8%. Besides, the growth with KM12 colon was 48.8%.

With `Cc1ccc2c(n1)C(=O)C(Cl)=C(Nc1ccc(N3CCN(C)CC3)cc1)C2=O`, the growth in the assay on RPMI-8226 leukemia is -32.6% (active); with OVCAR-8 ovarian, -62.6% (active); in the assay on OVCAR-5 ovarian, -7.55% (active); in the assay on OVCAR-4 ovarian, -100% (active); in the assay with SK-OV-3 ovarian, 89.9%; with IGROV1 ovarian it was -83.5% (active). Further, the growth was -100% (active) with OVCAR-3 ovarian; 58% in the assay on HS 578T breast; 27.6% with NCI/ADR-RES ovarian; -61.1% (active) with T-47D breast; -99.1% (active) with MDA-MB-435 melanoma; -69.8% (active) in the assay with SW-620 colon. The growth in the assay with MCF7 breast is -61.9% (active); in the assay with HCC-2998 colon, 95.3%.
